# Measurements published in PubChem BioAssay.
# “And” between values parts separate entries of the source, which are not always exact repeats. Equal values may be shown once. Records with an inconclusive call do not appear. The source made the active and inactive calls.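 Rule for the calls, unless noted: active = normalized viability below 100% at a tested concentration; inactive = the rest.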
# How the values were obtained:
# [1] = viability loss in pontine glioma line – cell-based, SU-DIPG-XVII, MIPE5.0, CellTiter-Glo, qHTS, dose response (AID 1347060; cut-off not given, nearly all actives have AC50 up to about 26 µM;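 note: cells exposed to compound for 48 hours before viability readout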); details: CellTiter-Glo ATP luminescence
# [2] = viability loss in pontine glioma line – cell-based, JHH-DIPG-1, MIPE4.0, CellTiter-Glo, qHTS, dose response (AID 1347062; cut-off not given, nearly all actives have AC50 up to about 27 µM;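 for AC50: cells exposed to compound for two days before readout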); details: JHH-DIPG-1 viability, CellTiter-Glo ATP luminescence
# [3] = viability loss in pontine glioma line – cell-based, SU-DIPG-IV, MIPE4.0, CellTiter-Glo, qHTS, dose response (AID 1347063; cut-off not given, nearly all actives have AC50 up to about 30 µM;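 note: compound exposure lasted 48 hours before the viability readout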); details: CellTiter-Glo ATP luminescence
# [4] = viability loss in pontine glioma line – cell-based, SU-DIPG-XIII, MIPE5.0, CellTiter-Glo, qHTS, dose response (AID 1347064; cut-off not given, nearly all actives have AC50 up to about 23 µM;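 note: cells exposed to compound for 48 hours before the viability read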); details: CellTiter-Glo ATP luminescence
# [5] = viability loss in pontine glioma line – cell-based, SU-DIPG-XXV, MIPE5.0, CellTiter-Glo, qHTS, dose response (AID 1347065; cut-off not given, nearly all actives have AC50 up to about 26 µM;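 note: cells exposed to compound for 48 hours before ATP readout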); details: CellTiter-Glo ATP luminescence
# [6] = growth inhibition of DIPG cells – cell-based, MIPE4.0 library, CellTiter-Glo luminescence, qHTS (AID 1347066; cut-off not given, nearly all actives have AC50 up to about 30 µM;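 note: cells exposed to compound for 48 hours before readout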); details: SU-DIPG-VI viability, CellTiter-Glo ATP luminescence
# [7] = JHH-DIPG-1 glioma cell viability, MIPE5.0 library, CellTiter-Glo luminescence, qHTS (AID 1347067; cut-off not given, nearly all actives have AC50 up to about 26 µM;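 note: cells exposed to compound for 48 hours before readout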); details: JHH-DIPG-1 glioma viability, CellTiter-Glo ATP luminescence
# [8] = growth inhibition of DIPG cells – cell-based, MIPE5.0 library, qHTS (AID 1347068; cut-off not given, nearly all actives have IC50 up to about 30 µM;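 for IC50: cells exposed to compound for 48 hours before viability readout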); details: SU-DIPG-XXV viability
# [9] = compounds altering HSF1 focus formation in cells – imaging, Selleck Cancer Library (AID 1347162; in the data active = plate-normalised HSF1 focus index below about 0.46); details: human cells, HSF1 nuclear foci imaging, at 10 µM; SSMD: measured here: HSF1 foci SSMD mean; cell count: measured here: cell number; plate-normalised HSF1 focus index: stronger effect = lower value
# [10] = drug combination growth inhibition, ovarian cancer – cell-based, oncology-focused library, rucaparib conditional, profiling panel (AID 1508598); details: patient-derived ovarian cancer cells, CellTiter-Glo viability, 144 h, stronger effect = lower value
# [11] = viability loss with induced miR-34 in A549 – imaging, A549 dox-inducible miR-34, nuclei and caspase counts, primary screen (AID 1347080;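 active = compounds whose cell count with miR-34 switched on is under 0.7 times the count with it off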); details: A549 miR-34 inducible, Hoechst nuclei count, 48 h
compound,measurement,setting,value
C[C@@H](Oc1cc(-c2cnn(C3CCNCC3)c2)cnc1N)c1c(Cl)ccc(F)c1Cl,AC50,[1],4.68 µM (active)
same,AC50,[2],16.6 µM (active)
same,AC50,[3],14.8 µM (active)
same,AC50,[4],2.63 µM (active)
same,AC50,[5],1.66 µM (active)
same,AC50,[6],20.9 µM (active)
same,AC50,[7],8.33 µM (active)
same,IC50,[8],4.68 µM (active)
same,SSMD,[9],-10.4
same,cell count,[9],5640
same,plate-normalised HSF1 focus index,[9],0.639 (inactive)
same,viability,"[10]; at 0.000305 µM, OCI-C5x cells, with rucaparib 10 µM, 100% = cells with rucaparib alone",129% (inactive)
same,viability,"[10]; at 0.000305 µM, OCI-C5x cells, without rucaparib",131% (inactive)
same,viability,"[10]; at 0.000305 µM, OCI-P5x cells, with rucaparib 20 µM, 100% = cells with rucaparib alone",112% (inactive)
same,viability,"[10]; at 0.000305 µM, OCI-P5x cells, without rucaparib",105% (inactive)
same,viability,"[10]; at 0.00122 µM, OCI-C5x cells, with rucaparib 10 µM, 100% = cells with rucaparib alone",124% (inactive)
same,viability,"[10]; at 0.00122 µM, OCI-C5x cells, without rucaparib",125% (inactive)
same,viability,"[10]; at 0.00122 µM, OCI-P5x cells, with rucaparib 20 µM, 100% = cells with rucaparib alone",103% (inactive)
same,viability,"[10]; at 0.00122 µM, OCI-P5x cells, without rucaparib",107% (inactive)
same,viability,"[10]; at 0.00488 µM, OCI-C5x cells, with rucaparib 10 µM, 100% = cells with rucaparib alone",136% (inactive)
same,viability,"[10]; at 0.00488 µM, OCI-C5x cells, without rucaparib",133% (inactive)
same,viability,"[10]; at 0.00488 µM, OCI-P5x cells, with rucaparib 20 µM, 100% = cells with rucaparib alone",106% (inactive)
same,viability,"[10]; at 0.00488 µM, OCI-P5x cells, without rucaparib",104% (inactive)
same,viability,"[10]; at 0.0195 µM, OCI-C5x cells, with rucaparib 10 µM, 100% = cells with rucaparib alone",123% (inactive)
same,viability,"[10]; at 0.0195 µM, OCI-C5x cells, without rucaparib",121% (inactive)
same,viability,"[10]; at 0.0195 µM, OCI-P5x cells, with rucaparib 20 µM, 100% = cells with rucaparib alone",98.3% (active)
same,viability,"[10]; at 0.0195 µM, OCI-P5x cells, without rucaparib",96.4% (active)
same,viability,"[10]; at 0.0781 µM, OCI-C5x cells, with rucaparib 10 µM, 100% = cells with rucaparib alone",125% (inactive)
same,viability,"[10]; at 0.0781 µM, OCI-C5x cells, without rucaparib",121% (inactive)
same,viability,"[10]; at 0.0781 µM, OCI-P5x cells, with rucaparib 20 µM, 100% = cells with rucaparib alone",103% (inactive)
same,viability,"[10]; at 0.0781 µM, OCI-P5x cells, without rucaparib",98.8% (active)
same,viability,"[10]; at 0.313 µM, OCI-C5x cells, with rucaparib 10 µM, 100% = cells with rucaparib alone",118% (inactive)
same,viability,"[10]; at 0.313 µM, OCI-C5x cells, without rucaparib",124% (inactive)
same,viability,"[10]; at 0.313 µM, OCI-P5x cells, with rucaparib 20 µM, 100% = cells with rucaparib alone",101% (inactive)
same,viability,"[10]; at 0.313 µM, OCI-P5x cells, without rucaparib",94.2% (active)
same,viability,"[10]; at 1.25 µM, OCI-C5x cells, with rucaparib 10 µM, 100% = cells with rucaparib alone",117% (inactive)
same,viability,"[10]; at 1.25 µM, OCI-C5x cells, without rucaparib",116% (inactive)
same,viability,"[10]; at 1.25 µM, OCI-P5x cells, with rucaparib 20 µM, 100% = cells with rucaparib alone",72.6% (active)
same,viability,"[10]; at 1.25 µM, OCI-P5x cells, without rucaparib",79.6% (active)
same,viability,"[10]; at 5 µM, OCI-C5x cells, with rucaparib 10 µM, 100% = cells with rucaparib alone",10.7% (active)
same,viability,"[10]; at 5 µM, OCI-C5x cells, without rucaparib",91.2% (active)
same,viability,"[10]; at 5 µM, OCI-P5x cells, with rucaparib 20 µM, 100% = cells with rucaparib alone",6.65% (active)
same,viability,"[10]; at 5 µM, OCI-P5x cells, without rucaparib",13.1% (active)
CCCCC(C)(C)[C@H](O)/C=C/[C@H]1[C@H](O)CC(=O)[C@@H]1C/C=C\CCCC(=O)O,AC50,[1],13.2 µM (active)
same,outcome,[2],inactive
same,outcome,[3],inactive
same,AC50,[4],14.8 µM (active)
same,AC50,[5],14.8 µM (active)
same,AC50,[6],18.7 µM (active)
same,AC50,[7],14.8 µM (active)
same,outcome,[8],inactive
same,fold change,"[11]; stronger effect = lower value, cell number ratio, induced over uninduced",1.01 (inactive) and 0.939 (inactive)
same,fold change,[11]; measured here: relative caspase fold change +Dox/-Dox,1.62 and 1.28
same,cell count,"[11]; measured here: total cells with miR-34 induction, stronger effect = lower value",6230 and 5490
same,cell count,[11]; measured here: total cells without miR-34 induction,6170 and 5850
